Assay outcomes (PubChem)
MCF10A rerep: induces DNA re-replication in MCF 10a normal breast cells. MCF 10A DNA re-replication, Hoechst nuclear intensity, 48 h. AID 624296. Potency, µM (highest dose often 46.1 µM), inactives show at the highest dose activity, positive = re-replication, actives largely listed as activators. actives 2.9% (n = 350,000); note: % of control where 0% means no effect; nearly all actives have a fitted effect of over 50% in size
HT1080-NT tox: kills 2HG-producing HT-1080-NT fibrosarcoma cells; HT-1080-NT fibrosarcoma viability, CellTiter-Glo ATP luminescence, 48 h; Potency, µM (series often up to 46.1 µM), for the others: top-dose activity, negative = less viability, actives largely listed as cytotoxic; actives 1.6% (n = 360,000);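 note: NT is the 2HG producing partner of a matched IDH1 knockdown line; 0% = DMSO-treated cells and -100% = media-only wells without cells; nearly all actives have a fitted effect of over 55% in size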
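Viability by CellTiter-Glo luminescence after 48 h compound exposure at 37C of HT-1080-NT cells (750/well, RPMI, 5% FBS). % activity scaled between DMSO wells and medium-only wells, then curve-fitted and categorized by curve class.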
HT1080 IDH1KD tx: toxicity to HT-1080 IDH1 knockdown cells (counter line). HT-1080 IDH1 knockdown viability, ATP luminescence, 48 h. actives 2% (n = 360,000). Potency, µM (highest dose often 46.1 µM), for inactives: at the top dose activity, negative = toxicity, most hits filed as cytotoxic;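 note: 0% = DMSO wells and -100% = cell-free medium wells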
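Cytotoxicity counter-line: IDH1KD HT-1080, 48 h, CellTiter-Glo. Curves classed by r2, magnitude and activity.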
KB-V1 MDR tox: kills drug-selected multidrug resistant KB-V1 cells | KB-V1 MDR cells viability, CellTiter-Glo, 72 h | Potency, µM (highest dose often 46.1 µM), hits mostly cytotoxic | AID 1347076 | actives 3.4% (n = 400,000); note: % is set by controls: 0 for no effect and ±100 for the full control effect; nearly all actives have a fitted effect of over 60% in size
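Luminescent ATP read-out (CellTiter-Glo, 10 min) measures survival of drug-selected KB-V1 MDR cells after 72 h, 37 degrees C compound exposure. Medium: phenol-red-free DMEM, 10% FBS. Values from fitted concentration-response curves.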
KB-3-1 cytotox: kills parental KB-3-1 adenocarcinoma cells; KB-3-1 viability, CellTiter-Glo ATP luminescence, 72 h; Potency, µM (top dose mostly 46.1 µM), usual class: cytotoxic; actives 1.4% (n = 400,000); AID 1347075; note: % is set by controls: 0 for no effect and ±100 for the full control effect; nearly all actives have a fitted effect of over 60% in size
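Using CellTiter-Glo luminescence, growth of non-resistant KB-3-1 adenocarcinoma cells is assessed 72 h after pin-tool compound addition at 37 °C. Normalized responses across the concentration series yield fitted curves.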
SW480 rerep: induces DNA re-replication in SW480 colon adenocarcinoma cells | Potency, µM (top dose mostly 46.1 µM), without a hit: top-dose re-replication activation, most hits filed as activators | AID 624297 | actives 1.8% (n = 340,000) | SW480 DNA re-replication, Hoechst DNA content imaging, 48 h; note: % of control where 0% means no effect; nearly all actives have a fitted effect of over 55% in size
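Readout is total intensity of Hoechst-stained nuclei, excited at 405 nm and collected at 500-530 nm. Compound treatment lasted 48 hr at 37 C in 5% CO2 before staining.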
Active calls of the source: *; i = inactive; u = inconclusive; x = not tested or not shown; [ ] = another dose, or the depositor's remark. In the library only some 7.9% were active in any assay of this set; here they are far more common. Calls come from the whole dose curve; as a rule, active = well fitted curve in the direction sought with a large enough effect; inconclusive = small, poorly fitted or top-dose-only effect, or another doubt; inactive = no such curve, though single readings can be large; an effect the other way counts as inactive or inconclusive. Potency is the fitted concentration of half-maximal effect.

SMILES	MCF10A rerep	HT1080-NT tox	HT1080 IDH1KD tx	KB-V1 MDR tox	KB-3-1 cytotox	SW480 rerep
O=C(Nc1ccc(S(=O)(=O)NCc2ccccc2)cc1)c1ccccc1[N+](=O)[O-]	13%	-12%	0%	u	i	-3%
CSC1(SC2=NCCN2)SC2(NCCN2)S1	3.7µM*	-4%	u	u	u	u
CC(=O)N1CCN(S(=O)(=O)c2cccc(C(=O)OCC(=O)N3CC(=O)Nc4ccccc43)c2)CC1	-3%[9.22 µM]	-1%	-3%	i	i	-41%
CC(C)(C)OC(=O)N1CCCC1C(=O)NCCc1ccccc1 (stereo unspecified)	u	10%	15%	i	i	0%
CCCCn1c(SCC(=O)N2CCCC2)nc2c1c(=O)n(C)c(=O)n2C	-3%	0%	-17%	9.2µM*	i	-2%
CC(C)n1cc(NC(=O)c2cc(-c3ccccc3)on2)cn1	3.7µM*	16µM*	8.2µM*	4.1µM*	u	5.2µM*
COc1cc2ccc(C(C)=NOC(C)=O)cc2cc1OC	x	7%	3%	2.1µM*	5.2µM*	x
Cc1ccc(SCCNC(=O)c2ccc(C)c(S(=O)(=O)Nc3cccc(C)c3)c2)cc1	13%	u	u	u	i	1%
CCOC(=O)N1CCN(C(=O)c2sc3nc(-c4ccc(F)cc4)cn3c2C)CC1	2%	5%	7%	7.3µM*	i	-5%
Cc1nc(N2CCN(c3ccccn3)CC2)c2c(C)c(C(=O)N3CCN(c4ccccc4F)CC3)sc2n1	7.3µM*	-25%	-4%	21µM*	u	7%
Clc1nc(-c2cccnc2)nc2scc(-c3ccccc3)c12	16µM*	-4%	-3%	i	i	12µM*
CCOC(=O)C1C(=O)C(C(C)=O)C(=O)CC1CC(C)SCC (stereo unspecified)	-6%	3%	20%	21µM*	i	-13%
O=NN(CCc1ccncc1)c1ccc(OCc2ccccc2)cc1	u	-19%	-21%	3.3µM*	i	0%
Clc1nc(NCc2ccco2)nc(N2CCCCC2)n1	u	11%	8%	i	i	4.6µM*
CC(=O)c1c(C)[nH]c(C(=O)OCC(=O)Nc2sc3c(c2C#N)CCC(C)C3)c1C (stereo unspecified)	u	-9%	26µM*	i	i	13%
CC(C)(C)c1cc(OC(=O)c2ccccc2F)ccc1O	-2%[9.22 µM]	33µM*	21µM*	i	i	15%
CC(=O)c1ccc(N2CCN(C(C)C(=O)NC3CCCc4ccccc43)CC2)cc1 (stereo unspecified)	-1%	-9%	1%	9.2µM*	21µM*	-25%
CC(C)(C)N1C(=O)Cc2c1nc(N)c1c(N)nc(N3CCCCC3CO)c(C#N)c21 (stereo unspecified)	15µM*	-8%	-1%	u	u	8%
COc1cc(OC)c(C(=O)C=Cc2ccc(OC)c(OC)c2)c(OC)c1	169%	u	u	u	u	18µM*
Clc1ccc(Oc2ncnc3oc(-c4ccccc4)cc23)cc1	5.8µM*	8%	7%	i	i	0%
CNc1nc2c(c(=O)[nH]c(=O)n2C)n1CCCc1ccccc1	u	11%	7%	i	i	-1%
COc1cnc(-c2ccccn2)nc1Oc1ccccc1Cl	3%	14%	1%	i	i	-9%
O=C(CCc1nc(-c2ccccc2)no1)Nc1cc(C(F)(F)F)ccc1Cl	-2%	-6%	-6%	i	i	-2%
Nn1c(Cc2cccc3ccccc23)nnc1SCc1ccccc1Cl	-6%	-6%	-3%	i	i	-2%
CC1CCN(Cc2cc(=O)oc3cc(O)c(Cl)cc23)CC1	15µM*	-1%	2%	i	i	u
SMILES	MCF10A rerep	HT1080-NT tox	HT1080 IDH1KD tx	KB-V1 MDR tox	KB-3-1 cytotox	SW480 rerep
CC(=O)Nc1ccc(NC(=O)C(NC(=O)c2ccc(Cl)cc2)C(C)C)cc1 (stereo unspecified)	x	8%	-2%	i	i	x
COCCN(CCOC)S(=O)(=O)c1ccc(C(=O)Nc2sc3c(c2C(N)=O)CCCCC3)cc1	18%	-1%	-2%	2.9µM*	i	4%
CCN(CC)CCCNC(=O)C1c2ccccc2C(=O)N1Cc1ccc(C)cc1 (stereo unspecified)	-2%	6%[9.24 µM]	-10%	i	i	-3%
CNC(=O)NC(=O)C(C)OC(=O)c1c2c(nc3ccccc13)/C(=C/c1cccs1)CC2 (stereo unspecified)	u	-2%	-8%	5.2µM*	u	u
Cc1cccc(N2CCN(C(=S)Nc3ccc4nc(N5CCN(C)CC5)cc(C)c4c3)CC2)c1C	0%	-10%	1%	u	u	-3%
CN(C)/C=C/C(=O)c1ccccc1	-1%	9%	3%	i	i	-19%
Cc1ccc(NC(=O)C(c2ccccc2)N2CCN(CC(=O)NC3CC3)CC2)cc1 (stereo unspecified)	-3%	-4%	9%	21µM*	i	-1%
CSc1nc2ncc(-c3ccsc3)c(N)n2n1	-1%	3%	0%	i	i	-1%
Cc1onc(-c2ccccc2)c1-c1ccnn1S(=O)(=O)c1ccc(Cl)cc1	-13%	-6%	-25%	u	i	-50%
CCc1n[nH]c(=S)n1/N=C/c1c(O)ccc2ccccc12	9%	10%	9%	5.8µM*	u	-3%
COc1ccc(OC)c(S(=O)(=O)N2CCC(C(=O)Nc3cc(C)ccc3C)CC2)c1	u	2%	2%[9.24 µM]	u	i	4.6µM*
Cc1cccc(CS(=O)(=O)c2ncc(Cl)c(C(=O)Nc3nnc(C(C)C)s3)n2)c1	u	10µM*	7.3µM*	16µM*	16µM*	u
CN(Cc1ccccc1)C(=O)c1cc2c(s1)-c1ccc(Cl)cc1SC2	x	x	x	i	i	x
Cc1ccc(-c2nc(C)sc2CC(=O)OCC(=O)Nc2cccc([N+](=O)[O-])c2)cc1	24%	-8%	-18%	i	i	-1%
COc1cc(C2N(c3ccccc3)CCN2c2ccccc2)ccc1OC(C)=O	-2%	10%	6%	i	i	-5%
COc1ccc(-c2cc(=O)[nH]c3ccccc23)cc1	0%	-16%	-21%	u	i	-27%
CC(C)CC[n+]1ccn(-c2nc3ccccc3nc2[N-]S(=O)(=O)c2ccccc2)c1	-4%	3%	-7%	i	i	-7%
O=C(Cn1cnc([N+](=O)[O-])c1)Nc1cc(Oc2ccc(Cl)cc2Cl)cc([N+](=O)[O-])c1	u	21µM*	u	i	u	u
Cc1nnc2ccc(-c3cccc(NS(=O)(=O)c4ccccc4Cl)c3)nn12	u	-28%	-12%	i	u	-8%
CCOc1ccccc1C1C(C#N)=C(N)Oc2cc(N)ccc21 (stereo unspecified)	23µM*	7%	-17%	i	i	u
